We go through 16 molecules from PubChem BioAssay (NCATS).

Where “and” joins values, the source holds several entries; their conditions need not be identical. Equal entries are not always repeated. Records with an inconclusive call do not appear. Calls of active or inactive are those of the source. Unless noted, calls come from the whole dose curve; as a rule, active = well fitted curve in the direction sought with a large enough effect; inconclusive = small, poorly fitted or top-dose-only effect, or another doubt; inactive = no such curve, though single readings can be large; an effect the other way counts as inactive or inconclusive.

A short description of experiment [1]: qHTS Assay for Lipid Storage Modulators (AID 1519; calls by dose curve; for activity change, negative = inhibition: % is set by controls: 0 for no effect and ±100 for the full control effect). To be noted: Drosophila S3 cells, BODIPY lipid droplet/cell ratio, laser cytometry, cells loaded with oleic acid. Summed up: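 Cells seeded at 5,000 per well were treated with compounds over a concentration series and loaded with oleic acid (400 uM, as added). Lipid droplet fluorescence (488 nm excitation, 500-530 nm channel) was read by laser-scanning cytometry and normalized to 20 uM Triacsin C.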
(In general: qHTS replaces the single test concentration by a dilution series.)

The nature of experiment [2]: Cell Viability - LYMP2-007 (AID 979).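 Note: cells exposed to compound for 24 h before reading; 0% = DMSO only and the negative end = 92 µM tetraoctylammonium bromide; nearly all actives have a fitted effect of over 60% in size.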 To be noted: LYMP2-007 lymphoblastoid cell viability; series mostly up to 92.2 µM. In a few lines:
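Cells are seeded at 2500 per well and rested 5 hr. Compounds are then added over a concentration series for 24 hr at 37 C. CellTiter-Glo is added for 30 min at room temperature before luminescence reading.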

Experiment [3] in a line: Cell Viability - LYMP2-008 (AID 980).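 Note: cells exposed to compound for 24 h at 37 °C; % is set by controls: 0 for no effect and ±100 for the full control effect; nearly all actives have a fitted effect of over 60% in size.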 The conditions noted are these: LYMP2-008 lymphoblastoid cell viability, qHTS; series mostly up to 92.2 µM. Summed up: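 Cells seeded at 2500/well and rested 5 hr at 37 C; compounds added over a concentration range and incubated 24 hr at 37 C; CellTiter-Glo added, 30 min at room temperature; luminescence read and AC50 fitted with Hill model.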

A short description of experiment [4]: Cell Viability - LYMP2-010 (AID 981).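 Note: cells exposed to compound for 24 hours at 37 °C; % is set by controls: 0 for no effect and ±100 for the full control effect; nearly all actives have a fitted effect of over 55% in size.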 To be noted: LYMP2-010 lymphoblastoid cell viability, qHTS; series mostly up to 92.2 µM. Summed up:
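Steps: seed 2500 LYMP2-010 cells per well; incubate 5 hr at 37 C; add compound; incubate 24 hr at 37 C; add CellTiter-Glo, wait 30 min at room temperature; read luminescence. Concentration-response fitted to Hill equation for AC50.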

Experiment [5] is described as follows: Cell Viability - LYMP2-012 (AID 982).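 Note: cellular ATP by luciferase luminescence where a drop means cytotoxicity; cells exposed to compound for one day before reading; 0% = DMSO only and full loss = 92 µM tetraoctylammonium bromide; nearly all actives have a fitted effect of over 55% in size.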 The conditions noted are these: LYMP2-012 lymphoblastoid cell viability qHTS; series mostly up to 92.2 µM.
Experiment [6] is described as follows: Cell Viability - LYMP2-014 (AID 983).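 Note: cells exposed to compound for 24 h at 37 °C; plate controls were DMSO only for no effect and 92 µM tetraoctylammonium bromide for full effect; nearly all actives have a fitted effect of over 50% in size.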 The conditions noted are these: LYMP2-014 lymphoblastoid cells, viability qHTS; series mostly up to 92.2 µM. Summed up:
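Cells are plated at 2500/well and left 5 hr at 37 C. Compounds are added across a concentration range and incubated 24 hr at 37 C in complete medium. CellTiter-Glo is added, and luminescence is read after 30 min at room temperature.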

Experiment [7] can be described thus: Cell Viability - LYMP2-016 (AID 984).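 Note: cells exposed to compound for 24 hours at 37 °C; % is set by controls: 0 for no effect and ±100 for the full control effect; nearly all actives have a fitted effect of over 55% in size.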 The conditions noted are these: LYMP2-016 lymphoblastoid cell viability, qHTS; series mostly up to 92.2 µM. In a few lines: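 Human lymphoblastoid cells (LYMP2-016), 2500/well in complete medium, preincubated 5 hr at 37 C, then compound-treated 24 hr at 37 C. Intracellular ATP read by CellTiter-Glo luminescence after 30 min at room temperature; AC50 from Hill-equation concentration-response fits.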

Experiment [8] can be described thus: Cell Viability - LYMP2-018 (AID 985).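 Note: compound exposure lasted 24 hr at 37 °C; plate controls were DMSO only for no effect and tetraoctylammonium bromide at 92 µM for full effect; nearly all actives have a fitted effect of over 50% in size.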 The conditions noted are these: LYMP2-018 lymphoblastoid cells, viability (qHTS); series mostly up to 92.2 µM. In a few lines: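 Seed 2500 lymphoblastoid cells per well, incubate 5 hr at 37 C, add compound and incubate 24 hr at 37 C, add CellTiter-Glo, wait 30 min at room temperature, then read luminescence.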
A short description of experiment [9]: Cell Viability - LYMP2-020 (AID 986).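 Note: cells exposed to compound for 24 h at 37 °C; plate controls were DMSO only for no effect and tetraoctylammonium bromide at 92 µM for full effect; nearly all actives have a fitted effect of over 55% in size.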 The conditions noted are these: series mostly up to 92.2 µM. Summed up:
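Seed 2500 cells per well and incubate 5 hr at 37 C. Add compounds at a concentration series and incubate 24 hr at 37 C. Add CellTiter-Glo, wait 30 min at RT, read luminescence, and fit a Hill curve for AC50.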

Experiment [10] can be described thus: Cell Viability - LYMP2-022 (AID 987). To be noted: LYMP2-022 lymphoblastoid cell viability; series mostly up to 92.2 µM. Summed up:
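Cells were seeded at 2500 per well, rested 5 hr at 37 C, and treated with titrated compounds for 24 hr at 37 C. Cellular ATP was then quantified by luciferase luminescence, and AC50 values were derived from Hill-modelled concentration-response curves.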

Experiment [11] is described as follows: Cell Viability - LYMP2-024 (AID 988).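 Note: plate controls were DMSO only for no effect and 92 µM tetraoctylammonium bromide for full effect; nearly all actives have a fitted effect of over 60% in size.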 The conditions noted are these: LYMP2-024 lymphoblastoid cell viability; series mostly up to 92.2 µM. In a few lines: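 qHTS cytotoxicity, human lymphoblastoid line, complete medium; 24 h cpd treatment, 37 C; CellTiter-Glo ATP luminescence readout; tetraoctylammonium bromide positive control; AC50 via Hill fit.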
The nature of experiment [12]: Cell Viability - LYMP2-026 (AID 989).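 Note: cells exposed to compound for 24 h at 37 °C; % is set by controls: 0 for no effect and ±100 for the full control effect; nearly all actives have a fitted effect of over 50% in size.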 The conditions noted are these: LYMP2-026 lymphoblastoid cell viability, qHTS; series mostly up to 92.2 µM. Summed up: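 Cells are seeded at 2500 per well and held 5 hr at 37 C. Compounds are added in concentration series for 24 hr, then CellTiter-Glo reagent is applied and luminescence read.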
Experiment [13] is described as follows: Cell Viability - LYMP1-002 - Assay at 24 hr (AID 993). Note: % is set by controls: 0 for no effect and ±100 for the full control effect. To be noted: LYMP1-002 lymphoblastoid cells viability; series mostly up to 92.2 µM. Summed up: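 Acute toxicity is measured as concentration-dependent loss of cellular ATP in a human lymphoblastoid line (Coriell LYMP1-002) after 24 h treatment in complete medium. ATP is quantified by luciferase luminescence and AC50 derived by Hill modelling.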

Experiment [14] can be described thus: Cell Viability - LYMP1-002 - Assay at 40 hr (AID 994).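 Note: 0% = DMSO only and full inhibition = 92 µM tetraoctylammonium bromide; nearly all actives have a fitted effect of over 60% in size.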 To be noted: LYMP1-002 lymphoblastoid cell viability; series mostly up to 92.2 µM. Summed up:
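Cells are plated at 2500 per well and rested 5 hr at 37 C. Compounds are added and incubated 40 hr at 37 C. CellTiter-Glo reagent is added for 30 min at room temperature before luminescence is read.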

In experiment [15] the target is Alpha-galactosidase A (Homo sapiens) (UniProt P06280). Nature of the experiment: Counterscreen for Glucocerebrosidase Inhibitors: qHTS Assay for Human alpha-Galactosidase at pH 4.5 (AID 992). Note: 0% is about no effect. To be noted: purified enzyme, fluorogenic substrate; series mostly up to 76.9 µM. Summed up: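 Each compound is preincubated briefly with 2 nM enzyme before substrate addition (80 uM); plates then sit 20 min at ambient temperature, are quenched with 1M NaOH/1M glycine, and read fluorometrically.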

The target in experiment [16] is alpha-glucosidase (Oryza sativa, rice) (UniProt Q653V4). Description: Counterscreen for Glucocerebrosidase Inhibitors: qHTS Assay for Rice alpha-Glucosidase at pH 5.0 (AID 997).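 Note: 0% = full activity with enzyme and -100% = basal without enzyme.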 To be noted: rice alpha-glucosidase enzyme activity; series mostly up to 76.9 µM. In a few lines:
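Endpoint fluorogenic assay at pH 5.0: compounds (0.7 nM to 77 uM) titrated against 4 nM rice enzyme and 400 uM 4-MU-alpha-glucoside for 20 min at room temperature; NaOH/glycine stop, read ex 365/em 440 nm, Hill-fitted AC50.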

[17] abbreviates: measured here: cell count channel max response.
Setting [18] is: measured here: lipid channel max response.

Chain of Alpha-galactosidase A (Homo sapiens) (P06280 whole entry, looked up): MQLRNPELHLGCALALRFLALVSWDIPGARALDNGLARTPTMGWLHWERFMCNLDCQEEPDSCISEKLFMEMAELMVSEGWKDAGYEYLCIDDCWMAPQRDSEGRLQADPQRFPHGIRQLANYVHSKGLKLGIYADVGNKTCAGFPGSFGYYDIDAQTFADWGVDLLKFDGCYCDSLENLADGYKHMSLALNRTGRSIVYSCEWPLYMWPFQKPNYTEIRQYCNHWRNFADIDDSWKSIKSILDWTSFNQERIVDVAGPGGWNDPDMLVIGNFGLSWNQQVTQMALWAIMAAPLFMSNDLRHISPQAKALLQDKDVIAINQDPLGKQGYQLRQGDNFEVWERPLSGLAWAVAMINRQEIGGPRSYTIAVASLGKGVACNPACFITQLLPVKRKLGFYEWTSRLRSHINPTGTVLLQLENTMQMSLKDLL

For `CC[C@H](c1ccc(O)cc1)[C@@H](CC)c1ccc(O)cc1`, the activity change, negative = inhibition in [1] (at 25.7 µM (top of the series)) was -3.44% (inactive). Moreover, the max response in experiment [1] (setting [17]) is -23%; in experiment [1] (setting [18]) it was -23.9%.
On the same counts, the results for `Cc1c(-c2ccccc2)oc2c(C(=O)OCCN3CCCCC3)cccc2c1=O` are 1.6% (inactive), 5.61% and 7.37%.
For the molecule `COc1ccc(CN(CCN(C)C)c2ncccn2)cc1`, the activity change, negative = inhibition in experiment [1] (at 57.5 µM (top of the series)) is 7.7% (inactive). Moreover, the figures for the max response in [1] (setting [17]) and in experiment [1] (setting [18]) were 6.82% and 17.3%, respectively.
For `COc1ccc(C(=O)c2ccccc2O)c(O)c1`, the activity change, negative = inhibition in [1] (at 25.7 µM (top of the series)) was -7.39% (inactive); in [1] (at 57.5 µM (top of the series)) it was 4.5% (inactive). Further, the max response in [1] (setting [17]) is -10.6% and 8.18%; in [1] (setting [18]), -18.3% and 15.8%.
Regarding `c1ccc(CC2=NCCN2)cc1`, the activity change, negative = inhibition is 0.322% (inactive) in experiment [1] (at 25.7 µM (top of the series)) and 2.41% (inactive) in experiment [1] (at 57.5 µM (top of the series)). Further, the max response in experiment [1] (setting [17]) was -5.46% and 11.2%; in experiment [1] (setting [18]), -4.35% and 15.7%.
For `COc1cc(NS(=O)(=O)c2ccc(N)cc2)ncn1`, the activity change, negative = inhibition in [1] (at 25.7 µM (top of the series)) was 1.08% (inactive); in experiment [1] (at 57.5 µM (top of the series)), 3.4% (inactive). Also, the max response in experiment [1] (setting [17]) is 0.606% and 6.05%; in [1] (setting [18]), 1.51% and 9.04%.
For `CCCCC(CC)COC(=O)c1ccc(N(C)C)cc1` (stereo not drawn), the result in experiment [2], in experiment [3], in experiment [4], in experiment [5], in [6] and in experiment [7] was inactive. Besides, the molecule was classed as inactive in experiment [10], in experiment [12] and in [13]. The Potency entry in [8], in experiment [9], in [11] and in [14] was “inactive” each time.
As to `CC(C)(C)NC[C@H](O)COc1nsnc1N1CCOCC1`, the molecule was classed as inactive in experiment [15] and in experiment [16]. The activity change, negative = inhibition in [1] (at 25.7 µM (top of the series)) is -2.08% (inactive); in [1] (at 57.5 µM (top of the series)), 1.69% (inactive). The max response in experiment [1] (setting [17]) was 10% and 1.77%; in experiment [1] (setting [18]), 6.06% and 5.65%.
Consider `CC(=O)NO`, for which the activity change, negative = inhibition in experiment [1] (at 57.5 µM (top of the series)) was 3.44% (inactive). The max response is 22.2% in experiment [1] (setting [17]) and 28.9% in experiment [1] (setting [18]).
Turning to `NCCNc1cccc2ccccc12`, the call in [2], in experiment [3], in [4], in [5], in experiment [6] and in experiment [7] was inactive. For the same molecule, the call in experiment [12] and in experiment [13] was inactive. In addition, the Potency result in experiment [8], in experiment [11] and in [14] was “inactive” throughout.
As to `O=C(O)CCC(=O)Nc1ccc(S(=O)(=O)Nc2nccs2)cc1`, the results for the activity change, negative = inhibition in experiment [1] (at 25.7 µM (top of the series)) and in experiment [1] (at 57.5 µM (top of the series)) were 0.767% (inactive) and 7.18% (inactive), respectively. In addition, the max response in experiment [1] (setting [17]) was 5.61% and 16.3%; in experiment [1] (setting [18]) it was 3.26% and 28.6%.
Take `CCN(CC)CCNc1ccc(CO)c2sc3ccccc3c(=O)c12`: the activity change, negative = inhibition in [1] (at 25.7 µM (top of the series)) was -5.73% (inactive); in experiment [1] (at 57.5 µM (top of the series)) it was -11.5% (inactive). In addition, the max response was -10.2% and 2.62% in experiment [1] (setting [17]); -16.8% and -5.8% in [1] (setting [18]).
On to `C/C=C/c1ccc(O)c(OC)c1`, for which the result in experiment [2], in experiment [3], in experiment [4], in [5], in [6] and in experiment [7] was inactive. In addition, the call in experiment [10], in experiment [12] and in experiment [13] was inactive. The Potency result in experiment [8], in experiment [9], in experiment [11] and in [14] was “inactive” each time.
`CN(C)CCC[C@@]1(c2ccc(F)cc2)OCc2cc(C#N)ccc21`: the outcome in experiment [15] and in [16] was inactive. Also, in experiment [1] (at 57.5 µM (top of the series)), the activity change, negative = inhibition is 0.0614% (inactive) and -1.76% (inactive). The max response in experiment [1] (setting [17]) is 5.54% and 6.49%; in [1] (setting [18]), 4.25% and 5%.
For `COc1cc([C@H]2Oc3cc([C@H]4Oc5cc(O)cc(O)c5C(=O)[C@@H]4O)ccc3O[C@@H]2CO)ccc1O`, the call in experiment [2], in experiment [3], in experiment [4], in experiment [5], in experiment [6] and in experiment [7] was inactive. Also, the molecule was classed as inactive in experiment [10], in experiment [12] and in experiment [13]. The Potency result in experiment [8], in [9], in experiment [11] and in [14] was “inactive” each time.
With `CN=C(N)NCCC[C@H](N)C(=O)O`, the result in [15] and in [16] was inactive. For the same molecule, in experiment [1] (at 57.5 µM (top of the series)), the activity change, negative = inhibition was 0.0216% (inactive). In addition, the max response in experiment [1] (setting [17]) is -14.9%; in [1] (setting [18]) it was -15.5%.
